Measured values: ChEMBL document CHEMBL4513216, “Probing the Open Global Health Chemical Diversity Library for Multistage-Active Starting Points for Next-Generation Antimalarials” (ACS Infect Dis, 2020)
The campaign covered roughly 69,000 compounds. About 8,600 (12%) showed an effect of 50% or more. The full list was thinned out, with strong results kept by preference.

test system: Plasmodium berghei; assay: Screen against P. berghei liver stage (PbLuc), transformed with Luciferase, at 10uM; assay type: functional, HepG2; conditions: tested at 10 uM

For `O=C(c1ccoc1)N1CCOC2(COCCN(c3ncccn3)C2)C1` (configuration not stated), which INHIBITION is on record?
The INHIBITION was 46.6%.

How did the INHIBITION turn out when `O=C(NCCCN1CCCC1=O)c1ccc(-n2ccc3ccccc32)s1` was run?
Its INHIBITION is -45.5%.

For `COc1ccc(CC(=O)N2CCCC(c3cc(C)[nH]n3)C2)cc1` (configuration not stated), which INHIBITION is on record?
Its INHIBITION is 28.62%.

Which INHIBITION does the source give for `Cc1ccc(C(NC(=O)CN2CCc3c(ncn3C)C2)C2CC2)cc1` (configuration not stated) here?
Its INHIBITION is 6.99%.

`O=C(NCC1CC1)c1cc(Br)cnc1N1CCCCC1` was tested. Which INHIBITION did it give?
Its INHIBITION is 16.4%.

How did the INHIBITION turn out when `CC(=O)N(Cc1noc(C)n1)C1CCN(Cc2ccc(C#N)cc2)C1` (configuration not stated) was run?
The INHIBITION was 27.4%.

For `COc1ccc(NS(=O)(=O)C=c2[nH]c(=O)n3cccc3c2=O)cc1Cl`, which INHIBITION is on record?
Its INHIBITION is 86.4%.

For `Nc1nnc(CCCn2nnc(-c3ccccc3F)n2)s1`, which INHIBITION is on record?
Its INHIBITION is 44.7%.

With `COc1ncccc1NC(=O)NC(CCCO)c1ccccc1` (configuration not stated) as the molecule, how does the INHIBITION read?
The INHIBITION was 25.4%.

`COc1ccccc1NC(=O)CC(C)NCc1scnc1C` (configuration not stated) was tested. Which INHIBITION did it give?
Its INHIBITION is 25.6%.

Which INHIBITION does the source give for `CO[C@H]1CN(C(=O)OC(C)(C)C)CC1NCc1ccoc1` (some centres not stated) here?
The INHIBITION was 66.5%.

`Cc1ccc2[nH]c(=O)cc(C(=O)N[C@@H]3C[C@@H](CO)N(C)C3)c2c1` was tested. Which INHIBITION did it give?
The INHIBITION was 46.7%.

How did the INHIBITION turn out when `O=C1COc2ccc(S(=O)(=O)NCCC3=CCCCC3)cc2N1` was run?
Its INHIBITION is -13.6%.

For `c1ccc(O[C@@H]2CC[C@H]3[C@H]2OCCN3CC2CCOCC2)nc1`, which INHIBITION is on record?
Its INHIBITION is 56.1%.

Which INHIBITION does the source give for `O=C1CO[C@@H]2CN(Cc3cccs3)C[C@H]2N1Cc1ccncc1` here?
Its INHIBITION is 14.2%.

For `CCc1nc(NC2CCCN(C(=O)c3cccs3)C2)c2cnn(C)c2n1` (configuration not stated), which INHIBITION is on record?
Its INHIBITION is 32.8%.

With `CCC(c1ccc(F)cc1)S(=O)(=O)CCO` (configuration not stated) as the molecule, how does the INHIBITION read?
Its INHIBITION is 15.9%.

`CCOc1cccc2c1OCC(C(=O)NS(=O)(=O)c1c(C)noc1C)=C2` was tested. Which INHIBITION did it give?
The INHIBITION was -6.44%.

With `Cc1n[nH]c(CCC(=O)N2CCOC(Cc3ccccc3)C2)c1C` (configuration not stated) as the molecule, how does the INHIBITION read?
Its INHIBITION is 7.19%.

Which INHIBITION does the source give for `CC(C)n1ncc2cc(NC(=O)N3CCSCC3)cnc21` here?
The INHIBITION was 11.2%.

`Cc1cc(C)n(CCCN(CCN2CCOCC2)Cc2ccco2)n1` was tested. Which INHIBITION did it give?
The INHIBITION was 7.6%.

`CCOC(=O)CC(C)NC(=O)c1cn(Cc2ccccc2F)nn1` (configuration not stated) was tested. Which INHIBITION did it give?
Its INHIBITION is -44.2%.

How did the INHIBITION turn out when `COc1ccc(C(=O)COc2coc(CN3CCSCC3)cc2=O)cc1` was run?
Its INHIBITION is 15.1%.

Which INHIBITION does the source give for `N#CC1(NC(=O)c2ccc(-c3nc(C4CC4)n[nH]3)cc2)CC1` here?
Its INHIBITION is 8.38%.

Which INHIBITION does the source give for `CC(=O)Nc1nc(C2CCN(C(C)=O)CC2)cs1` here?
Its INHIBITION is 27.9%.

Which INHIBITION does the source give for `Cc1ncsc1CN1C[C@H](NC(=O)C2CCOCC2)[C@@H](C(C)C)C1` here?
The INHIBITION was 75.4%.

Which INHIBITION does the source give for `Cc1cc(-c2c[nH]nc2C2CCCCN2C(=O)c2ccccc2)on1` (configuration not stated) here?
Its INHIBITION is 23%.

Which INHIBITION does the source give for `O=C(Cn1ccc2ccc(Cl)cc21)/N=c1\[nH]nc(C2CCCO2)s1` (configuration not stated) here?
The INHIBITION was 39.7%.

For `CCS(=O)(=O)N1C[C@@H]2CN(Cc3cnn(C)c3)CCO[C@@H]2C1`, which INHIBITION is on record?
The INHIBITION was -13%.

`Cc1nnc2n1CCN(C(C(=O)N1CCCCC1)c1ccccc1)C2` (configuration not stated) was tested. Which INHIBITION did it give?
The INHIBITION was 11.15%.

For `COCC1CN(Cc2ccc(C)o2)Cc2nnn(C)c21` (configuration not stated), which INHIBITION is on record?
The INHIBITION was -102%.

How did the INHIBITION turn out when `COc1ccccc1CNC(Cc1cccs1)c1nc(C)cs1` (configuration not stated) was run?
Its INHIBITION is 47.2%.

With `O=C(COCC1CC1)N1CCSCC1` as the molecule, how does the INHIBITION read?
Its INHIBITION is 64.9%.

With `c1ncn(CC2CCCCN2Cc2csc(-c3ccsc3)n2)n1` (configuration not stated) as the molecule, how does the INHIBITION read?
The INHIBITION was -58.7%.

Which INHIBITION does the source give for `COCCN1CCC(CNC(=O)Nc2ccc(F)c(Cl)c2)C1` (configuration not stated) here?
Its INHIBITION is 7.44%.

Which INHIBITION does the source give for `CC(C)(O)CNC(=O)NCc1nccn1CCc1ccccc1` here?
The INHIBITION was -4.63%.

How did the INHIBITION turn out when `Cc1ccc(C(=O)NC(CN2CCCC2=O)c2ccccc2)cn1` (configuration not stated) was run?
Its INHIBITION is 15.3%.

Which INHIBITION does the source give for `O=C(c1ccc(=O)[nH]n1)N(CCO)Cc1cc(Br)ccc1F` here?
Its INHIBITION is 23.1%.

With `CN(CC(O)CO)c1nc(-c2cccnc2)nc2c1CCNC2` (configuration not stated) as the molecule, how does the INHIBITION read?
Its INHIBITION is 26.1%.

Which INHIBITION does the source give for `CC(C)c1nc2n(n1)CC(Nc1ncnc3ccccc13)CC2` (configuration not stated) here?
Its INHIBITION is 80.5%.

Which INHIBITION does the source give for `CCn1ncc2c1C(COC)CN(Cc1ccsc1)C2` (configuration not stated) here?
The INHIBITION was 62.6%.

How did the INHIBITION turn out when `CC(NC(=O)Nc1nccs1)c1ccncc1` (configuration not stated) was run?
The INHIBITION was 5.91%.

`CCc1noc(CN(CC)Cc2cc3ccc(C)cc3[nH]c2=O)n1` was tested. Which INHIBITION did it give?
The INHIBITION was 9.56%.

Which INHIBITION does the source give for `CCn1cc(-c2cc(C(F)(F)F)n(CCCN)n2)cn1` here?
The INHIBITION was 8.53%.

With `Cc1cc(C)n(CC2CCCN2C(=O)c2cnc3n[nH]c(C)c3c2)n1` (configuration not stated) as the molecule, how does the INHIBITION read?
Its INHIBITION is 13.6%.

Which INHIBITION does the source give for `Cc1nc(C)n(CC2CN(Cc3noc(C4CC4)n3)CCO2)n1` (configuration not stated) here?
Its INHIBITION is 16.8%.

`Cn1ccnc1CN1CCCN(C(=O)c2ccc3cc[nH]c3c2)CC1` was tested. Which INHIBITION did it give?
The INHIBITION was 55.2%.

With `CCc1nc(C2CCCN2C(=O)c2cc[nH]n2)no1` (configuration not stated) as the molecule, how does the INHIBITION read?
Its INHIBITION is 58.5%.

With `Cc1c(C(=O)N2C[C@@H](CN(C)CCO)[C@@H](CO)C2)sc2ccccc12` as the molecule, how does the INHIBITION read?
Its INHIBITION is 32.1%.

With `Cn1nc(C(=O)NC2(c3ccccc3)CCC2)ccc1=O` as the molecule, how does the INHIBITION read?
The INHIBITION was -4.35%.

`CC(=O)N1CCO[C@@H]2CN(C(=O)NCc3ccccc3)CC[C@@H]2C1` was tested. Which INHIBITION did it give?
Its INHIBITION is 51.2%.

For `COCc1noc(CN2CC(Cc3ccccc3)CC2=O)n1` (configuration not stated), which INHIBITION is on record?
The INHIBITION was -23.3%.
